Records with an inconclusive call do not appear. Calls of active or inactive are those of the source. Unless noted, the call rests on the fitted dose curve; in most records, active means well fitted curve in the direction sought with a large enough effect; inconclusive means small, poorly fitted or top-dose-only effect, or another doubt; inactive means no such curve, though single readings can be large; an effect the other way counts as inactive or inconclusive.
Key:
[1] = P-glycoprotein substrates identified in KB-3-1 adenocarcinoma cell line, qHTS therapeutic library screen (AID 1346986); further: nearly all actives have a fitted effect of over 60% in size;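 further: potency means the concentration at half of the fitted maximal effect; potency is for cytotoxicity meaning loss of cell viability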
In short: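 Cells seeded 500/well in DMEM/10% FCS; compounds pinned in dose-response; 72 h incubation; CellTiter-Glo added, 5 min, luminescence. KB-8-5-11 run ±tariquidar to test reversal of P-gp resistance.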

[2] = P-glycoprotein substrates identified in KB-8-5-11 adenocarcinoma cell line, qHTS therapeutic library screen (AID 1346987); further: nearly all actives have a fitted effect of over 65% in size; further: potency means the concentration at half of the fitted maximal effect
In short: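 Steps: plate 500 KB-8-5-11 cells/well in DMEM + 10% FCS (colchicine removed); pin compounds in dose-response; incubate 72 h, 37 degree C, 5% CO2; add CellTiter-Glo, 5 min; read luminescence.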

[3] = Primary qHTS for inhibitors of nuclear receptor binding SET domain protein 2 (NSD2) in an isogenic RCH-ACV NSD2 p.E1099K mutant (9B) (AID 1645876); further: nearly all actives have a fitted effect of over 70% in size; further: potency means the concentration at half of the fitted maximal effect
[4] = target: Calcium and integrin-binding protein 1 (Homo sapiens) (UniProt Q99828); test: Primary qHTS for Identification of Calcium Integrin Binding Protein 1 (CIB1) Competitor (AID 1508620);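 further: GST tagged CIB1 binding a fluorescein labelled alphaIIb integrin peptide tracer; top concentration of the series differs between compounds; on the % scale 0 is the no-effect control and ±100 the full control effect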
In short: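 CIB1-GST (1 uM final) and compound incubated 15 min at room temperature before adding FITC-alphaIIb peptide tracer (100 nM final). Competition for binding read by fluorescence polarization (ex 480, em 540) after another 15 min at room temperature.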

[5] = Primary qHTS for inhibitors of nuclear receptor binding SET domain protein 2 (NSD2) in an RCH-ACV wild type WT cells (2C) (AID 1645877); further: nearly all actives have a fitted effect of over 70% in size; further: potency means the concentration at half of the fitted maximal effect
[6] = qHTS for Inhibitors of Ubiquitin-specific Protease USP2a Using CHOP2 as the Reporter: K633 Counterscreen (AID 652168); further: series mostly up to about 57 µM; % of control where 0% means no effect
In short: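 Cell-free interference counterscreen without USP2a: compounds pinned into enzyme-free buffer (20 mM Tris pH 8, 2 mM beta-mercaptoethanol, 0.05% Chaps), then DiUb K48-4IQF substrate added (100 nM stock); fluorescence read kinetically, Ex 525/Em 598.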

[7] = qHTS for Inhibitors of Ubiquitin-specific Protease USP2a Using CHOP2 as the Reporter: Cytotox Assay (AID 652170);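 further: series mostly up to about 46 µM; plate controls were DMSO-treated cells for no effect and wells without cells for full effect; nearly all actives have a fitted effect of over 70% in size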
In short: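 HCT116 human colon cancer cells, 600 per well in DMEM with 10% FBS, exposed to compounds for 72 hr at 37 deg C. ATP measured by CellTiter-Glo luminescence, normalized to DMSO cells and no-cell background.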

[8] = target: Ubiquitin carboxyl-terminal hydrolase 2 (Homo sapiens) (UniProt O75604); test: qHTS for Inhibitors of Ubiquitin-specific Protease USP2a Using CHOP2 as the Reporter: K484 Substrate (AID 652173); conditions: USP2 cleavage of DiUb K48 IQF substrate, fluorescence;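 further: cleavage of internally quenched K48 di-ubiquitin substrate measured as rising fluorescence over time; potency means the concentration at half of the fitted maximal effect; nearly all actives have a fitted effect of over 70% in size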
In short: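 USP2 (dispensed at 5 nM) was pinned with compounds, then DiUb K48 internally quenched fluorescent substrate (dispensed at 100 nM) was added. The buffer was 20 mM Tris pH 8, 2 mM beta-mercaptoethanol and 0.05% CHAPS. Cleavage was read kinetically as rising fluorescence, Ex 525/Em 598.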

[9] = Primary qHTS for small molecule stabilizers of the endoplasmic reticulum resident proteome: Secreted ER Calcium Modulated Protein (SERCaMP) assay (AID 1508630); further: on the % scale 0 is the no-effect control and ±100 the full control effect
In short: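 GLuc-SERCaMP-expressing SH-SY5Y cells, pretreated 16 h with compound, are challenged with thapsigargin to empty ER calcium stores; after 4 h, coelenterazine is added directly to the medium and luminescence is imaged.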

[10] = target: Glutathione peroxidase 1 (Homo sapiens) (UniProt P07203); test: Primary qHTS Assay for Inhibitors of Recombinant Selenoprotein Glutathione Peroxidase 1 (GPX1) (AID 1845191); further: nearly all actives have a fitted effect of over 65% in size
In short: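 10 nM GPX1 + cpd, 30 min RT; start w/ 1 mM GSH, 0.5 mM cumene hydroperoxide, 0.5 mM NADPH, 100 nM GR, 0.01% BSA; buffer 50 mM Tris-HCl pH 7.5, 2 mM EDTA, 150 mM NaCl; Fl 340/450, 0 & 15 min.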

[11] = qHTS drug screen for cell cycle checkpoint inhibitors in PARPi-resistant BRCA-mutant ovarian cancer cell lines. (AID 1963452; calls by dose curve; further: potency means the concentration at half of the fitted maximal effect); conditions: PEO1/OlaR viability, CellTiter-Glo luminescence, 96 h; for Z-AUC: stronger effect = lower value
In short: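 PEO1, PEO4 and PEO1/OlaR ovarian cancer cells, 600 per well, exposed 96 h at 37C to a dilution series. Viability read by CellTiter-Glo luminescence, normalized to DMSO and empty wells; activity summarized as Z-AUC.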

[12] = qHTS to identify inhibitors of the type 1 interferon - major histocompatibility complex class I in skeletal muscle: primary screen against the NCATS Mechanism Interrogation Plate v5.0 (MIPE) Libary (AID 1347411); further: nearly all actives have a fitted effect of over 65% in size; further: potency means the concentration at half of the fitted maximal effect;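 on activity change, negative = inhibition: plate controls were vehicle for no effect and reference inhibitor for full effect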
In short: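 Luminescence from HiBiT-tagged endogenous HLA-B*08:01 served as the MHC class I read-out. CRISPR-engineered C25cl48 human myoblasts received 4.0 ng/ml IFN-beta plus compound for 24 hrs, with an 11-point, 1:3 series topping at 46 uM final.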

[13] = target: Phospholipid hydroperoxide glutathione peroxidase GPX4 (Homo sapiens) (UniProt P36969); test: Primary qHTS Assay for Inhibitors of Recombinant Selenoprotein Glutathione Peroxidase 4 (GPX4) (AID 1845192); conditions: outcome: dose series up to 50 µM unless noted; further: series mostly up to about 50 µM; on the % scale 0 is the no-effect control and ±100 the full control effect; nearly all actives have a fitted effect of over 65% in size
In short: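 NADPH consumption, followed by fluorescence at 340/450 nm between 0 and 15 min, reports GPX4 activity via coupled glutathione reductase (100 nM). Enzyme 200 nM was pre-exposed to compound 30 min; 0.5 mM cumene hydroperoxide and 1 mM GSH served as substrates.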

[14] = measured here: PEO1 parental Z-AUC

Sequence of Calcium and integrin-binding protein 1 (Homo sapiens) (Q99828 whole entry, looked up): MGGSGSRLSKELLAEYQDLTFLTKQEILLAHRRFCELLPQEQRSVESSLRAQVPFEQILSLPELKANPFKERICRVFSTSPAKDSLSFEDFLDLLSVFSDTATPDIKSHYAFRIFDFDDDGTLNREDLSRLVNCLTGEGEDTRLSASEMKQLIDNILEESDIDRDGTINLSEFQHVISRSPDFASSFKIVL
Sequence of Glutathione peroxidase 1 (Homo sapiens) (P07203 whole entry, looked up): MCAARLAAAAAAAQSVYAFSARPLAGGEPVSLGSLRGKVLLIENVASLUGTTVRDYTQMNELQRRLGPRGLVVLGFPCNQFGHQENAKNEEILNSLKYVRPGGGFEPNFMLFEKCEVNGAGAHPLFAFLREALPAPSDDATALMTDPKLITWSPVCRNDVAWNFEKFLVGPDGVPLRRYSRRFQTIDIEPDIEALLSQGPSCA
Sequence of Phospholipid hydroperoxide glutathione peroxidase GPX4 (Homo sapiens) (P36969 whole entry, looked up): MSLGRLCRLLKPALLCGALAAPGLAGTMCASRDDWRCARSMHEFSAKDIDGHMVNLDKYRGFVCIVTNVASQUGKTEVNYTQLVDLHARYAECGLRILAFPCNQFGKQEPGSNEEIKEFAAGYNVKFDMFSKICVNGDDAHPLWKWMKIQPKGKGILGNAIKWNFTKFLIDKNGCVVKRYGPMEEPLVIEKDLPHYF
Sequence of Ubiquitin carboxyl-terminal hydrolase 2 (Homo sapiens) (O75604 whole entry, looked up): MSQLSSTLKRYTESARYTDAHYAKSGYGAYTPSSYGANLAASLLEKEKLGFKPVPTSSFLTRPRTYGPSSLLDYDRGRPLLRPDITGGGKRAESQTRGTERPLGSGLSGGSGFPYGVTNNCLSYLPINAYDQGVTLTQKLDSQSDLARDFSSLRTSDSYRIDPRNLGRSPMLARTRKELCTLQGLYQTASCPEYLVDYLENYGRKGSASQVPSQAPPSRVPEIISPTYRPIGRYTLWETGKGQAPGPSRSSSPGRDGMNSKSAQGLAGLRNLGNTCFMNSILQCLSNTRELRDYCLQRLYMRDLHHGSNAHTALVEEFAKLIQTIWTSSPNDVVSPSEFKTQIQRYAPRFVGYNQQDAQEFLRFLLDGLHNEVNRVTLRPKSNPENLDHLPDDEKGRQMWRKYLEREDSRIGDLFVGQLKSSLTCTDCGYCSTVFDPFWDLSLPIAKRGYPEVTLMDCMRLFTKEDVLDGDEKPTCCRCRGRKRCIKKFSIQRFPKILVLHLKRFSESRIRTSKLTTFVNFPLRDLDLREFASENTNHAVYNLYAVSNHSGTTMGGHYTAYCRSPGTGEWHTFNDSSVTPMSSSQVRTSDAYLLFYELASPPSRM

[2H]C([2H])([2H])C(OC(=O)[C@H](C)N[P@](=O)(OC[C@H]1O[C@@H](n2ccc(=O)[nH]c2=O)[C@](C)(F)[C@@H]1O)Oc1ccccc1)C([2H])([2H])[2H]
inactive: Potency [1] | Potency [2] | Potency [3]

O=C1CCCC2=C1C(c1ccccc1Br)N=C(Nc1nc3ccccc3o1)N2 (configuration not stated)
inactive: Potency [1] | Potency [2] | outcome [4] | Potency [3] | Potency [5]

O=C(Nc1ccc(S(=O)(=O)Nc2nccs2)cc1)c1cc(-c2ccccc2)nc2ccccc12
active: Potency [8] 1370 nM
inactive: outcome [6] | outcome [7] | Potency [1] | Potency [2] | outcome [4]

Cc1cc(I)ccc1Nc1c(C(=O)NOCC2CC2)cc(F)c(F)c1F
inactive: Potency [9] | Potency [10] | Z-AUC [11] 0.467
0.231: Z-AUC ([11]; measured here: PEO4 Z-AUC)
active: Potency [1] 23100 nM | Potency [2] 18400 nM | Potency [3] 8330 nM | Potency [5] 7420 nM
0.0632: Z-AUC [11, 14]

Clc1ccc2ncc(-c3cccc(NC4CCNCC4)n3)n2c1
inactive: outcome [4] | Potency [10]
active: Potency [1] 3660 nM | Potency [2] 16400 nM | Potency [3] 366 nM | Potency [5] 259 nM

C[C@]1(C(=O)Nc2ccc(F)nc2)CCCN1c1nc(Nc2cc(C3CC3)[nH]n2)c2cccn2n1
active: Potency [1] 2060 nM | Potency [2] 2910 nM | Potency [3] 1840 nM | Potency [5] 920 nM

Cc1ccc(NS(=O)(=O)c2cc3c(cc2NC(C)CO)NC(=O)CC3)cc1C (configuration not stated)
inactive: Potency [1] | Potency [2] | outcome [4] | Potency [10]

C[C@H]1COCCN1c1cc(C2(S(=O)(=O)C3CC3)CC2)nc(-c2ccc(NC(=S)NCCO)cc2)n1
inactive: Potency [13]
active: Potency [1] 103 nM | Potency [2] 731 nM | Potency [12] 208 nM | Potency [3] 59 nM | Potency [5] 93.4 nM

NC(=O)c1ncn(C2O[C@H](CO)[C@@H](O)[C@H]2O)c1N (some centres not stated)
inactive: Potency [1] | Potency [2] | Potency [3] | Potency [5]

CN1CCC(c2c(O)cc(O)c3c(=O)cc(-c4ccccc4Cl)oc23)C(O)C1 (configuration not stated)
active: Potency [1] 231 nM | Potency [2] 517 nM | Potency [3] 291 nM | Potency [5] 259 nM

Cc1cn(C2OC(CO)C(O)C2F)c(=O)[nH]c1=O (configuration not stated)
inactive: Potency [1] | Potency [2] | Potency [3]

O=C(NOCCO)c1cc(CN2OCCCC2=O)c(F)c(F)c1Nc1ccc(I)cc1F
inactive: Potency [1] | Potency [2] | Potency [12] | Potency [3] | Potency [10]

C[C@@]1(F)[C@H](O)[C@@H](CO)O[C@H]1n1ccc(N)nc1=O
inactive: Potency [1] | Potency [2] | Potency [3] | Potency [5]

CN1CCN(Cc2ccc(Nc3ncc(Cl)c(Nc4ccccc4S(=O)(=O)N(C)C)n3)cc2)CC1
active: Potency [1] 59.6 nM | Potency [2] 66.8 nM | Potency [12] 151 nM | Potency [3] 24.1 nM | Potency [11] 79.6 nM
-1.68: Z-AUC [11, 14]
-1.52: Z-AUC ([11]; measured here: PEO4 Z-AUC)
inactive: outcome [10] inactive [at 9.52 µM] | activity change, negative = inhibition [13] -3.36% [at 9.73 µM]
